From PubChem BioAssay (NCATS)
“And” between values parts separate entries of the source, which are not always exact repeats. Identical values can stand only once. Inconclusive results are not listed. The source made the active and inactive calls. Unless noted, the call rests on the fitted dose curve; in most records, active means well fitted curve in the direction sought with a large enough effect; inconclusive means small, poorly fitted or top-dose-only effect, or another doubt; inactive means no such curve, though single readings can be large; an effect the other way counts as inactive or inconclusive.

Assays:
[1] = P-glycoprotein substrates identified in KB-3-1 adenocarcinoma cell line, qHTS therapeutic library screen (AID 1346986); further: nearly all actives have a fitted effect of over 60% in size;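 further: potency means the concentration at half of the fitted maximal effect; potency is for cytotoxicity meaning loss of cell viability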
Method in brief: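 Cells seeded 500/well in DMEM/10% FCS; compounds pinned in dose-response; 72 h incubation; CellTiter-Glo added, 5 min, luminescence. KB-8-5-11 run ±tariquidar to test reversal of P-gp resistance.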

[2] = P-glycoprotein substrates identified in KB-8-5-11 adenocarcinoma cell line, qHTS therapeutic library screen (AID 1346987); further: nearly all actives have a fitted effect of over 65% in size; further: potency means the concentration at half of the fitted maximal effect
Method in brief: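 Steps: plate 500 KB-8-5-11 cells/well in DMEM + 10% FCS (colchicine removed); pin compounds in dose-response; incubate 72 h, 37 degree C, 5% CO2; add CellTiter-Glo, 5 min; read luminescence.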

[3] = molecular target: Calcium and integrin-binding protein 1 (Homo sapiens) (UniProt Q99828); assay: Primary qHTS for Identification of Calcium Integrin Binding Protein 1 (CIB1) Competitor (AID 1508620);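 further: GST tagged CIB1 binding a fluorescein labelled alphaIIb integrin peptide tracer; top concentration of the series differs between compounds; on the % scale 0 is the no-effect control and ±100 the full control effect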
Chain of Calcium and integrin-binding protein 1 (Homo sapiens) (Q99828 whole entry, looked up): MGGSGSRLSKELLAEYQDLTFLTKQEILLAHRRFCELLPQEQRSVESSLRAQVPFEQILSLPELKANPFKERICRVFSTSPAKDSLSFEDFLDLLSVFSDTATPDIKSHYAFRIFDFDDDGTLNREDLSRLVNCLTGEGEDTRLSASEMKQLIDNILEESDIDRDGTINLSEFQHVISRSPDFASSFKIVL
Method in brief: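 CIB1-GST (1 uM final) and compound incubated 15 min at room temperature before adding FITC-alphaIIb peptide tracer (100 nM final). Competition for binding read by fluorescence polarization (ex 480, em 540) after another 15 min at room temperature.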

[4] = Primary qHTS for inhibitors of nuclear receptor binding SET domain protein 2 (NSD2) in an isogenic RCH-ACV NSD2 p.E1099K mutant (9B) (AID 1645876); further: nearly all actives have a fitted effect of over 70% in size; further: potency means the concentration at half of the fitted maximal effect
[5] = Primary qHTS for inhibitors of nuclear receptor binding SET domain protein 2 (NSD2) in an RCH-ACV wild type WT cells (2C) (AID 1645877); further: nearly all actives have a fitted effect of over 70% in size; further: potency means the concentration at half of the fitted maximal effect
[6] = molecular target: Glutathione peroxidase 1 (Homo sapiens) (UniProt P07203); assay: Primary qHTS Assay for Inhibitors of Recombinant Selenoprotein Glutathione Peroxidase 1 (GPX1) (AID 1845191); further: nearly all actives have a fitted effect of over 65% in size; further: potency means the concentration at half of the fitted maximal effect
Chain of Glutathione peroxidase 1 (Homo sapiens) (P07203 whole entry, looked up): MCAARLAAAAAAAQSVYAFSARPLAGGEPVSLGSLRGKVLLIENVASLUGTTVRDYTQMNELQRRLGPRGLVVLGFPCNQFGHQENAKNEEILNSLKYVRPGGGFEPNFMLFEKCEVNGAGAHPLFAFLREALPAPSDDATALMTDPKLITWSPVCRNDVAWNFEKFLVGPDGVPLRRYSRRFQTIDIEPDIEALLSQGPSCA
Method in brief: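 10 nM GPX1 + cpd, 30 min RT; start w/ 1 mM GSH, 0.5 mM cumene hydroperoxide, 0.5 mM NADPH, 100 nM GR, 0.01% BSA; buffer 50 mM Tris-HCl pH 7.5, 2 mM EDTA, 150 mM NaCl; Fl 340/450, 0 & 15 min.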

[7] = molecular target: N-terminal Xaa-Pro-Lys N-methyltransferase 1 (Homo sapiens) (UniProt Q9BV86); assay: Confirmatory qHTS for Inhibitors of N-terminal methyltransferase 1 (NTMT1): MTaseGlo Assay (AID 1645874); further: potency means the concentration at half of the fitted maximal effect; nearly all actives have a fitted effect of over 65% in size
Chain of N-terminal Xaa-Pro-Lys N-methyltransferase 1 (Homo sapiens) (Q9BV86 whole entry, looked up): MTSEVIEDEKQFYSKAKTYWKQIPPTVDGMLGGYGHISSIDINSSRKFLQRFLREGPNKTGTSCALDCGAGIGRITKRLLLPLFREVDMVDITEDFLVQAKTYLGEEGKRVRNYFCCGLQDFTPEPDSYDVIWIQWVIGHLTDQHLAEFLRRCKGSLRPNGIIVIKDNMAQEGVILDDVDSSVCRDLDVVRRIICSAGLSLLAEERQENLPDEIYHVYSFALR
Method in brief: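 Compounds are incubated with 125 nM NTMT1 and 100 uM SAM for 15 min before the SPKRIA peptide (1 uM) starts a 30 min room-temperature methylation. SAH is measured by coupled luciferase luminescence and curves fitted to a Hill equation.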

[8] = molecular target: Catechol O-methyltransferase (Homo sapiens) (UniProt P21964); assay: Confirmatory Screen for Target Class Profiling of Small Molecule Inhibitors of Methyltransferases (AID 1745852; calls by dose curve; further: potency means the concentration at half of the fitted maximal effect; on activity change, negative = inhibition: on the % scale 0 is the no-effect control and ±100 the full control effect); conditions: MTase-Glo luminescence, SAH detection, recombinant enzyme; measured here: COMT max response; stronger effect = lower value
Chain of Catechol O-methyltransferase (Homo sapiens) (P21964 whole entry, looked up): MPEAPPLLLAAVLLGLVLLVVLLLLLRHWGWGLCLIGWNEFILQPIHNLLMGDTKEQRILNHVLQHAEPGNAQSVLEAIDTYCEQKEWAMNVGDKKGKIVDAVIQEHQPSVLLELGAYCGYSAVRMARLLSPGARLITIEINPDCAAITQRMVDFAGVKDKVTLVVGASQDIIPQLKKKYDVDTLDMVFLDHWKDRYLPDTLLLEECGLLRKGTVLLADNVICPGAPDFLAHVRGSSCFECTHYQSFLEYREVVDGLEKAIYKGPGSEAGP

[9] = molecular target: Guanidinoacetate N-methyltransferase (Homo sapiens) (UniProt Q14353); assay: as above; conditions: activity change, negative = inhibition: at 57.3 µM (top of the series) unless noted
[10] = molecular target: Nicotinamide N-methyltransferase (Homo sapiens) (UniProt P40261); assay: as above; conditions: MTase-Glo luminescence, SAH detection, recombinant enzyme; measured here: NNMT max response; stronger effect = lower value
Chain of Nicotinamide N-methyltransferase (Homo sapiens) (P40261 whole entry, looked up): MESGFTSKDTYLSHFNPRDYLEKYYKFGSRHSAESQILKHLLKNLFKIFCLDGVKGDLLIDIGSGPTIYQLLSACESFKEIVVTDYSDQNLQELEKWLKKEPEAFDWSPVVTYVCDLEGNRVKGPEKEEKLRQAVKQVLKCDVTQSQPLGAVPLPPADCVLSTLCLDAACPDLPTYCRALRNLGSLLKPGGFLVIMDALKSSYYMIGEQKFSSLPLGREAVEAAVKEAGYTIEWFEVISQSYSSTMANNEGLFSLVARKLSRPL

[11] = molecular target: Phenylethanolamine N-methyltransferase (Homo sapiens) (UniProt P11086); assay: as above; conditions: MTase-Glo luminescence, SAH detection, recombinant enzyme; measured here: PNMT max response; stronger effect = lower value
Chain of Phenylethanolamine N-methyltransferase (Homo sapiens) (P11086 whole entry, looked up): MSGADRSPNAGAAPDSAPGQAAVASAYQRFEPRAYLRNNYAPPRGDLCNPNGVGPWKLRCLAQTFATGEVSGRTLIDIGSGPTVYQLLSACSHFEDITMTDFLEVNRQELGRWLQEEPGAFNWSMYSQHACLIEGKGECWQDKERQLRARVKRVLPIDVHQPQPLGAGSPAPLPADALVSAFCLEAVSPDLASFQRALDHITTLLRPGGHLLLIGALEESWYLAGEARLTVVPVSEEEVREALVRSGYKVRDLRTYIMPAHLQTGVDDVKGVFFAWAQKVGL

[12] = molecular target: Cytochrome P450 2D6 (Homo sapiens) (UniProt P10635); assay: Cytochrome P450 family 2 subfamily D member 6 (CYP2D6) small molecule antagonists: luciferase biochemical (cell-free) qHTS assay (AID 1645840; active means well fitted curve in the direction sought with a large enough effect in the repeat runs; an effect the other way counts as inactive or inconclusive; further: on the % scale 0 is the no-effect control and ±100 the full control effect; nearly all actives have a fitted effect of over 55% in size)
Chain of Cytochrome P450 2D6 (Homo sapiens) (P10635 whole entry, looked up): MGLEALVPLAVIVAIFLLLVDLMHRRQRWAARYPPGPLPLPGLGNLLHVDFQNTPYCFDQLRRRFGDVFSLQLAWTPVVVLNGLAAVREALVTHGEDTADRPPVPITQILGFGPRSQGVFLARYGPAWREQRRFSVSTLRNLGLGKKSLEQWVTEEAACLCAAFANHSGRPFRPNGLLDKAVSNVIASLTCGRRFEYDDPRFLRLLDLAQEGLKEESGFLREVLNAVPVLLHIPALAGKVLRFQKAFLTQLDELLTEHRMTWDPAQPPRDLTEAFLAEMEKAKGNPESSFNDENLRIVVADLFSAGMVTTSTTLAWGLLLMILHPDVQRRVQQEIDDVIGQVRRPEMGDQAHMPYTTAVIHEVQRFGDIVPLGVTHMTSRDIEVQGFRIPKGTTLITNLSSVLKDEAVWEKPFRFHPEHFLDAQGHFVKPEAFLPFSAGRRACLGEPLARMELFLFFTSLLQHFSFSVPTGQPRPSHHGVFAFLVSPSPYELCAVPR
Method in brief: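 P450-Glo luminescent screen: recombinant CYP2D6 enzyme–proluciferin substrate mix preincubated with compound 10 min at room temperature, then NADPH regeneration added for 1 h at room temperature. Detection reagent added for 20 min; luciferin light read as relative luminescence units.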

[13] = molecular target: Cytochrome P450 2C9 (Homo sapiens) (UniProt P11712); assay: Cytochrome P450 family 2 subfamily C member 9 (CYP2C9) small molecule antagonists: luciferase biochemical (cell-free) qHTS assay (AID 1645842; active means well fitted curve in the direction sought with a large enough effect in the repeat runs; an effect the other way counts as inactive or inconclusive; further: on the % scale 0 is the no-effect control and ±100 the full control effect; nearly all actives have a fitted effect of over 55% in size)
Chain of Cytochrome P450 2C9 (Homo sapiens) (P11712 whole entry, looked up): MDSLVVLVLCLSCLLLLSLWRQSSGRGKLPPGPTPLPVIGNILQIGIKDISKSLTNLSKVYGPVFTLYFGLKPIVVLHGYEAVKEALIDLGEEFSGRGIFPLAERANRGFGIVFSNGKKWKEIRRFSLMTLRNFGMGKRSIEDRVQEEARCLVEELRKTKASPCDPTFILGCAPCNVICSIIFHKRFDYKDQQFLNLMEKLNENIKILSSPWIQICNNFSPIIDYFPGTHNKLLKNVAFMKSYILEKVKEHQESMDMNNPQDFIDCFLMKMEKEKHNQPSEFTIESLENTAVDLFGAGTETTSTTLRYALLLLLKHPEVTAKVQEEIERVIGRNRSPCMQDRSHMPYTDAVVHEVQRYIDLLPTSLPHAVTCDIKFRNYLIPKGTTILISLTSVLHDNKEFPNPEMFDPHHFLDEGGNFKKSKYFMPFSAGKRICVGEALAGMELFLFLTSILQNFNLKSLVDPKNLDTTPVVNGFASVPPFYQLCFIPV
Method in brief: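 Luminescence, after 20 min with luciferin detection reagent, reflected CYP2C9 turnover during a 1 h NADPH-driven reaction at 37C. Enzyme-substrate mix contained 0.4% bovine serum albumin and was preincubated with compound 10 min at room temperature.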

[14] = qHTS drug screen for cell cycle checkpoint inhibitors in PARPi-resistant BRCA-mutant ovarian cancer cell lines. (AID 1963452; calls by dose curve); conditions: PEO1/OlaR viability, CellTiter-Glo luminescence, 96 h, stronger effect = lower value
Method in brief: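 PEO1, PEO4 and PEO1/OlaR ovarian cancer cells, 600 per well, exposed 96 h at 37C to a dilution series. Viability read by CellTiter-Glo luminescence, normalized to DMSO and empty wells; activity summarized as Z-AUC.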

[15] = qHTS to identify inhibitors of the type 1 interferon - major histocompatibility complex class I in skeletal muscle: primary screen against the NCATS Mechanism Interrogation Plate v5.0 (MIPE) Libary (AID 1347411);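 further: plate controls were vehicle for no effect and reference inhibitor for full effect; nearly all actives have a fitted effect of over 65% in size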
Method in brief: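 Luminescence from HiBiT-tagged endogenous HLA-B*08:01 served as the MHC class I read-out. CRISPR-engineered C25cl48 human myoblasts received 4.0 ng/ml IFN-beta plus compound for 24 hrs, with an 11-point, 1:3 series topping at 46 uM final.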

[16] = molecular target: Phospholipid hydroperoxide glutathione peroxidase GPX4 (Homo sapiens) (UniProt P36969); assay: Primary qHTS Assay for Inhibitors of Recombinant Selenoprotein Glutathione Peroxidase 4 (GPX4) (AID 1845192); conditions: outcome: dose series up to 50 µM unless noted
Chain of Phospholipid hydroperoxide glutathione peroxidase GPX4 (Homo sapiens) (P36969 whole entry, looked up): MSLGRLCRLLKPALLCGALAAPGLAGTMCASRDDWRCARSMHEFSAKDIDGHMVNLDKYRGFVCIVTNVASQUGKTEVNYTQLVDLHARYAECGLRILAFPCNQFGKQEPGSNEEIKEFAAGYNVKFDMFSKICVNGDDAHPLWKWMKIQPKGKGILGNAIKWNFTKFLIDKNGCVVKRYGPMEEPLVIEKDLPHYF
Method in brief: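 NADPH consumption, followed by fluorescence at 340/450 nm between 0 and 15 min, reports GPX4 activity via coupled glutathione reductase (100 nM). Enzyme 200 nM was pre-exposed to compound 30 min; 0.5 mM cumene hydroperoxide and 1 mM GSH served as substrates.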

[17] = qHTS assay to identify inhibitors of the type 1 interferon - major histocompatibility complex class I in skeletal muscle: Counter screen cell viability and HiBit confirmation (AID 1347412); conditions: iHSKM muscle cells + IFN-b, HiBiT or CellTiter-Glo, 24 h; HiBiT; at 45.9 µM (top of the series); further: on the % scale 0 is the no-effect control and ±100 the full control effect; nearly all actives have a fitted effect of over 60% in size
Method in brief: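 Human myoblast knock-in line, 4.0 ng/ml IFN-beta stimulation, 24 h compound treatment. Endpoints: HiBiT lytic luminescence (HLA-B level) and CellTiter Glo (ATP). Dosing 12 concentrations, 3-fold steps, 46 uM highest final.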

[18] = measured here: PEO1 parental Z-AUC

O=C1CCc2cc(S(=O)(=O)Nc3ccc(F)c(Cl)c3)c(F)cc2N1
Potency [1]: inactive
Potency [2]: inactive
outcome [3]: inactive
Potency [4]: inactive
Potency [5]: inactive
Potency [6]: inactive

Cc1ccc([N+](=O)[O-])cc1S(=O)(=O)N(C)/N=C\c1cnc2ccc(Br)cn12
Potency [1]: 0.164 µM (active)
Potency [2]: 0.231 µM (active)
Potency [4]: 0.058 µM (active)
Potency [5]: 0.0517 µM (active)

Cc1nc(CN(C)c2ncnc3ccc(-c4ccc5c(c4)OCO5)cc23)cs1
Potency [1]: 16.4 µM (active)
Potency [2]: 20.6 µM (active)
outcome [3]: inactive
Potency [7]: 4.26 µM (active)
Potency [4]: 8.2 µM (active)
Potency [5]: 9.2 µM (active)
activity [8]: -89.6%
Potency [9]: 19.2 µM (active)
activity [10]: -80.4%
activity [11]: -90.3%
Potency [6]: inactive

C/C(=C1/C(=O)Nc2ccc(NC(N)=O)cc21)c1ccc[nH]1
Potency [1]: 4.61 µM (active)
Potency [2]: 4.61 µM (active)
Potency [4]: 1.64 µM (active)
Potency [5]: 1.84 µM (active)

S=c1ssc2c1CCC2
Potency [1]: inactive
Potency [2]: inactive
Potency [4]: inactive
Potency [5]: inactive
activity [8]: -2.41%
activity change, negative = inhibition [9]: 0%
activity [10]: -69.9%
activity [11]: -71%
Potency [6]: 14.3 µM (active)

Cc1[nH]c(/C=C2\C(=O)Nc3ccccc32)c(C)c1CCC(=O)O
Potency [1]: inactive
Potency [2]: inactive
Potency [12]: inactive
Potency [13]: inactive
Potency [4]: inactive
Potency [6]: inactive
Z-AUC [14]: 0.922 (inactive)
Z-AUC [14, 18]: 0.668
Z-AUC ([14]; measured here: PEO4 Z-AUC): 0.162

O=C1CCCC2=C1C(c1ccncc1Br)N=C(Nc1nc3ccccc3o1)N2 (stereo not drawn)
Potency [1]: inactive
Potency [2]: inactive
outcome [3]: inactive
Potency [6]: inactive

CCOC(=O)c1cc2ccc(O)cc2oc1=O
Potency [1]: inactive
Potency [2]: inactive
Potency [4]: inactive
Potency [5]: inactive

COC(=O)c1ccc(=O)c2nc3/c(=C/O)c(O)cc(=O)c3[nH]c12
Potency [1]: inactive
Potency [2]: inactive
Potency [4]: 5.17 µM (active)
Potency [5]: 13 µM (active)
activity [8]: -24.9%
activity change, negative = inhibition [9]: -20.5%
activity [10]: -20%
activity [11]: -28.7%
Potency [6]: inactive

O=C(NOCCO)c1ccc2cncn2c1Nc1ccc(I)cc1F
Potency [1]: inactive
Potency [2]: inactive
Potency [15]: inactive
Potency [6]: inactive

N#Cc1ccc(-c2c(-c3ncn[nH]3)sc(N3CCOCC3)c2C#N)c(F)c1
Potency [1]: 2.06 µM (active)
Potency [2]: 5.8 µM (active)
Potency [4]: 1.03 µM (active) and 934 nM (active)
Potency [5]: 651 nM (active) and 1.18 µM (active)
Potency [6]: inactive
Potency [16]: inactive
Z-AUC [14]: -1.04 (inactive)
Z-AUC [14, 18]: -1.47
Z-AUC ([14]; measured here: PEO4 Z-AUC): -1.34
activity change, negative = inhibition [17]: -34.7% (inactive)

O=C(Nc1cccc(Nc2nccc(Nc3cccc(C(F)(F)F)c3)n2)c1)C1CC1
Potency [1]: 5.8 µM (active)
Potency [2]: 5.8 µM (active)
Potency [4]: 3.66 µM (active)
Potency [5]: 2.59 µM (active)
Potency [6]: inactive

CS(=O)(=O)c1ccc([C@@H](C[C@H]2CCC(=O)C2)C(=O)Nc2cnccn2)cc1Cl
Potency [1]: inactive
Potency [2]: inactive
Potency [4]: inactive
Potency [5]: inactive
Potency [6]: inactive

Cc1c(-c2ccnc(Nc3cc(Br)cc(C(F)(F)F)c3)n2)sc(=O)n1C
Potency [1]: inactive
Potency [2]: inactive
Potency [4]: 5.8 µM (active)
Potency [5]: 4.11 µM (active)
Potency [6]: inactive

CC1=CC(=O)C(C(C)C)=C/C1=N/OC(=O)c1ccccc1C
Potency [1]: inactive
Potency [2]: inactive
Potency [4]: 8.2 µM (active)
Potency [5]: 11.6 µM (active)
Potency [6]: inactive

OCC(O)CCO/N=C1/C(c2c(O)[nH]c3ccccc23)=Nc2ccccc21 (stereo not drawn)
Potency [1]: 14.6 µM (active)
Potency [2]: 16.4 µM (active)
Potency [4]: 2.59 µM (active)
Potency [5]: 2.59 µM (active)
Potency [6]: inactive

C[C@@H](Oc1cc(-n2cnc3ccc(OC4CCN(C)CC4)cc32)sc1C(N)=O)c1ccccc1Cl
Potency [1]: 0.0184 µM (active)
Potency [2]: 0.461 µM (active)
Potency [4]: 0.0411 µM (active)
Potency [5]: 0.058 µM (active)
activity [8]: -96.8%
Potency [9]: 8.57 µM (active)
activity [10]: -85.5%
activity [11]: -96.2%
Potency [6]: inactive

N#Cc1c2nc3ccccc3nc2n2ccc(NC(=O)c3cccs3)cc12
Potency [1]: 23.1 µM (active)
Potency [2]: 20.6 µM (active)
Potency [4]: 1.16 µM (active)
Potency [5]: 1.16 µM (active)
Potency [6]: inactive

Cc1cc(C)c(/C=C2\C(=O)Nc3ccc(Cl)cc32)[nH]1
Potency [1]: inactive
Potency [2]: inactive
Potency [4]: inactive
Potency [5]: inactive
Potency [6]: inactive

CC1=CC(=O)C(C(C)C)=CC1=O
Potency [1]: inactive
Potency [2]: inactive
Potency [4]: 14.6 µM (active)
Potency [5]: 6.51 µM (active)
Potency [6]: inactive

O=C1Cc2c([nH]c3ccc([N+](=O)[O-])cc23)-c2ccccc2N1
Potency [1]: 1.78 µM (active)
Potency [2]: 2.52 µM (active)
Potency [4]: 0.796 µM (active)
Potency [5]: 0.632 µM (active)
Potency [6]: inactive

Cc1cncc2cccc(S(=O)(=O)N3CCCNC[C@@H]3C)c12
Potency [1]: 6.51 µM (active)
Potency [2]: 1.64 µM (active)
Potency [4]: 13 µM (active)
Potency [5]: 3.66 µM (active)
Potency [6]: inactive

COc1ccc2cc1Oc1ccc(cc1)CC1c3cc(c(OC)cc3CCN1C)Oc1c(OC)c(OC)c(OC)c3c1C(C2)N(C)CC3 (stereo not drawn)
Potency [1]: inactive
Potency [2]: inactive
Potency [4]: inactive
Potency [5]: inactive
Potency [6]: inactive

O=C1c2ccccc2-c2c(NCCc3ccccc3)c(=O)[nH]c3cccc1c23
Potency [1]: 1.03 µM (active)
Potency [2]: 1.16 µM (active)
Potency [4]: 5.17 µM (active)
Potency [5]: 4.61 µM (active)
Potency [6]: inactive
